Measurements taken from PubChem BioAssay (EPA / NIEHS).
Results filed as inconclusive are left out. Activity calls are given as the source filed them. How the source made its calls, unless noted: active means hit-call score of the fitted dose curve at least 0.9, where 1 is the maximum; inconclusive means response in the unintended direction; inactive means score below 0.9.

How the values were obtained:
[1] = target: Nucleoli Translocation, AR (gene 367) (UniProt P10275); assay: UPITT_HCI_U2OS_AR_TIF2_Nucleoli_Antagonist: University of Pittsburgh U2OS Androgen Receptor-Transcriptional Intermediary Factor 2 (AR-TIF2) Antagonism High Content Imaging Assay for Nucleoli Translocation (AID 2283997)
Outline: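 U2OS cells co-expressing red-fluorescent-tagged human AR and green-fluorescent-tagged TIF2, imaged by high-content microscopy for nucleolar red fluorescence. Antagonist mode against DHT; primary screen at 20 uM final (0.2% DMSO).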

[2] = target: Nucleoli Translocation, AR (gene 367) (UniProt P10275); assay: UPITT_HCI_U2OS_AR_TIF2_Nucleoli_Agonist: University of Pittsburgh U2OS Androgen Receptor-Transcriptional Intermediary Factor 2 (AR-TIF2) Agonism High Content Imaging Assay for Nucleoli Translocation (AID 2283998)
Outline: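 U2OS cells expressing RFP-tagged human AR and GFP-tagged TIF2; red fluorescence in nucleoli quantified by high-content imaging. Primary screen at 20 uM final (0.2% DMSO); concentration-response 0.195–50 uM (0.5% DMSO), fitted upward versus DMSO.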

[3] = target: Ratio of Nucleoli Translocation and Cytoplasm, AR (gene 367) (UniProt P10275); assay: UPITT_HCI_U2OS_AR_TIF2_Nucleoli_Cytoplasm_Ratio_Antagonist: University of Pittsburgh U2OS Androgen Receptor-Transcriptional Intermediary Factor 2 (AR-TIF2) Antagonism High Content Imaging Assay for Ratio of Nucleoli Translocation and Cytoplasm (AID 2283999);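 further: antagonists lower the DHT-driven ratio of nucleolar to cytoplasmic red signal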
Outline: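 U2OS cells co-expressing RFP-tagged human AR and GFP-tagged TIF2, antagonist mode with DHT as baseline. Nucleolar-to-cytoplasmic red fluorescence ratio imaged by high-content microscopy; final compound 20 uM (0.2% DMSO) primary, 0.195–50 uM (0.5% DMSO) concentration-response.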

[4] = target: Ratio of Nucleoli Translocation and Cytoplasm, AR (gene 367) (UniProt P10275); assay: UPITT_HCI_U2OS_AR_TIF2_Nucleoli_Cytoplasm_Ratio_Agonist: University of Pittsburgh U2OS Androgen Receptor-Transcriptional Intermediary Factor 2 (AR-TIF2) Agonism High Content Imaging Assay for Ratio of Nucleoli Translocation and Cytoplasm (AID 2284000);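 further: hits raise the red nucleolar to cytoplasm ratio above vehicle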
Outline: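 U2OS cells expressing RFP-tagged human AR and GFP-tagged TIF2; high-content imaging ratio of nucleolar to cytoplasmic red fluorescence, fitted as gain of signal vs DMSO. Single point at 20 uM final (0.2% DMSO); concentration-response 0.195-50 uM final (0.5% DMSO).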

[5] = CCTE_Harrill_HTTr_Viability_MCF7: CCTE's 6-hour Cell Viability Assessment for the High-Throughput Transcriptomics (HTTr) Platform, in MCF-7 cells cultured in DMEM + 10% fetal bovine serum, Harrill Lab (AID 2284010; active means hit-call score of the fitted dose curve at least 0.9, where 1 is the maximum; inactive means score below 0.9)
Outline: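 MCF-7 cells in DMEM + 10% FBS, 384-well, exposed 6 h to an eight-point dilution series. Membrane integrity scored by high-content imaging of propidium iodide exclusion; bidirectional fit versus DMSO.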

[6] = CCTE_Harrill_HTTr_Apoptosis_MCF7: CCTE's 6-hour Apoptosis Assessment for the High-Throughput Transcriptomics (HTTr) Platform, in MCF-7 cells cultured in DMEM + 10% fetal bovine serum, Harrill Lab (AID 2284011; active means hit-call score of the fitted dose curve at least 0.9, where 1 is the maximum; inactive means score below 0.9)
Outline: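 MCF-7 cells in DMEM + 10% FBS exposed 6 h to chemicals over an eight-point dilution series. Caspase-3/7 activation imaged by high-content CellEvent Green staining; fitted bidirectionally versus DMSO.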

[7] = CCTE_Simmons_MITO_max_resp_rate: CCTE's HepG2 Seahorse XF Respirometric Screening Assay at Maximal Respiratory State [uncoupled], Simmons Lab (AID 2284002; active means hit-call score of the fitted dose curve at least 0.9, where 1 is the maximum; inactive means score below 0.9); settings: actives raise or lower the signal
Outline: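 HepG2 oxygen consumption measured on Seahorse XF after FCCP uncoupling, following test compound injection; 7 concentrations from 125 nM to 100 uM final. Readings every 6 min over 72 min, three biological replicates; bidirectional fit versus DMSO.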

[8] = CCTE_Simmons_MITO_inhib_resp_rate: CCTE's HepG2 Seahorse XF Respirometric Screening Assay at Inhibited Respiratory State [full ETC block], Simmons Lab (AID 2284006; active means hit-call score of the fitted dose curve at least 0.9, where 1 is the maximum; inactive means score below 0.9); settings: actives raise or lower the signal
Outline: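 HepG2 oxygen consumption was measured by Seahorse XF after compound, FCCP, then rotenone/antimycin A injections. Seven concentrations from 125 nM to 100 uM (final) were tested, with 6-min kinetic reads over 72 minutes. Inhibited-state OCR was fitted bidirectionally against DMSO.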

[9] = CCTE_Simmons_MITO_viability: CellTiter-Glo Viability Assessment for CCTE's HepG2 Seahorse XF Respirometric Screening Assay [post-hoc], Simmons Lab (AID 2284007)
Outline: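 HepG2 cells exposed 90 min to 7 concentrations from 125 nM to 100 uM final, then ATP measured by luciferase luminescence. Three biological replicates per concentration; DMSO vehicle; dichlone control at 10 nM–100 uM.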

[10] = CCTE_Shafer_MEA_acute_spike_number: CCTE's Neural Acute Assay for Total Number of Spikes, Shafer Lab (AID 2284008; active means hit-call score of the fitted dose curve at least 0.9, where 1 is the maximum; inactive means score below 0.9;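 on AC50: curve fitted for decrease in spike count so AC50 reflects inhibitors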)
Outline: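 Rat primary cortical neurons on 48-well MEA plates, DIV 13 or 15, at 37 C. 40 min baseline then 40 min with compound (0.03-40 uM); spikes detected at 8x rms noise, expressed as percent change from baseline.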

[11] = CCTE_Shafer_MEA_acute_firing_rate_mean: CCTE's Neural Acute Assay for Mean Firing Rate, Shafer Lab (AID 2284009; active means hit-call score of the fitted dose curve at least 0.9, where 1 is the maximum; inactive means score below 0.9;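 further: analyzed for loss of signal so actives lower firing rate relative to DMSO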)
Outline: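 Rat primary cortical neurons on 48-well MEA plates, dosed at 0.03-40 uM on DIV 13 or 15; 40 min spontaneous activity recorded at 37 C before and after compound. Spike rate per electrode averaged per well, expressed as percent change from baseline.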

[12] = target: THRA (gene 7067) (UniProt P10827); assay: TOX21_TRA_COA_Agonist_Followup_ratio: Tox21 Thyroid Hormone Receptor alpha Agonism through Coactivator Recruitment Follow-Up Assay, Ratio (AID 2283948; active means hit-call score of the fitted dose curve at least 0.9, where 1 is the maximum; inactive means score below 0.9)
Outline: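 Cell-free TR-FRET: GST-tagged TRα LBD (2.5 nM) with 0.10% BSA and compound, then fluorescein-SRC-2 peptide (200 nM) and Tb-anti-GST antibody (2 nM). Readout 520:495 nm ratio (ex 340 nm), normalized to DMSO (0%) and T3 (100%).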

[13] = target: THRB (gene 7068) (UniProt P10828); assay: TOX21_TRB_BLA_Agonist_Followup_ratio: Tox21 Thyroid Hormone Receptor beta Agonism Beta-lactamase (BLA) Follow-Up Assay, Ratio (AID 2283954)
Outline: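 Human TRβ LBD–GAL4 DBD fusion in GeneBLAzer UAS-bla HEK293T cells; 11 concentrations in triplicate, 18 h at 37°C/5% CO2, T3 as agonist control. CCF4-AM substrate 2 h at room temperature; 460:530 nm ratio fitted for gain of signal versus DMSO.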

[14] = TOX21_TRB_BLA_Agonist_Followup_viability: Viability Assessment in the Tox21 Thyroid Hormone Receptor beta Agonism Beta-lactamase (BLA) Follow-Up Assay (AID 2283956)
Outline: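 TRb-bla HEK293T cells (GAL4-DBD/human TRb LBD) in 2% charcoal-stripped FBS medium were exposed 18 h at 37C to 11 concentrations in triplicate. CellTiter-Glo ATP luminescence was read after 30 min at room temperature, with bidirectional fitting against DMSO.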

[15] = target: THRB (gene 7068) (UniProt P10828); assay: TOX21_TRB_COA_Agonist_Followup_ratio: Tox21 Thyroid Hormone Receptor beta Agonism through Coactivator Recruitment Follow-Up Assay, Ratio (AID 2283963; active means hit-call score of the fitted dose curve at least 0.9, where 1 is the maximum; inactive means score below 0.9)
Outline: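 Signal is the 520/495 nm emission ratio (excitation 340 nm), scaled between DMSO-only wells as 0% and T3 wells as 100%. It reflects fluorescein-labeled SRC-2 peptide recruitment to GST-TRβ ligand-binding domain detected via terbium anti-GST antibody.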

[16] = target: Retinoic acid receptor RXR-alpha (Homo sapiens) (UniProt P19793); assay: TOX21_TR_RXR_BLA_Agonist_Followup_ratio: Tox21 Thyroid Hormone Receptor beta Retinoid X Receptor alpha (RXRa) Agonism Beta-lactamase (BLA) Follow-Up Assay, Ratio (AID 2283968)
Outline: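 RXRa-UAS-bla HEK293T cells, 5 h attachment at 37C/5% CO2, then 11 concentrations in triplicate for 16 h; 9-cis retinoic acid positive control. FRET-B/GCCF4-AM substrate 2 h at room temperature; 460:530 nm ratio, fitted for gain versus DMSO.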

[17] = TOX21_TR_RXR_BLA_Agonist_Followup_viability: Viability Assessment in the Tox21 Thyroid Hormone Receptor beta Retinoid X Receptor alpha (RXRa) Agonism Beta-lactamase (BLA) Follow-Up Assay (AID 2283970)
Outline: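 RXRa-UAS-bla HEK293T cells, 2,500/well in phenol red-free DMEM with 2% charcoal-stripped FBS, dosed for 16 h at 37C. Viability measured by CellTiter-Glo ATP luminescence; fitted bidirectionally against DMSO baseline, loss of signal indicating cytotoxicity.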

[18] = TOX21_PR_LUC_Followup_Agonist_viability: Viability Assessment in the Tox21 HEK293 Progesterone Receptor (PR) Agonism Luciferase Follow-Up Assay (AID 2283941);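 further: loss of signal means cytotoxicity so actives lower viability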
Outline: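 HEK293-PR-A-luc cells, kept in 10% charcoal-stripped FBS medium, were treated with compounds for 16 h at 37C. Viability read as cellular ATP by luciferase-coupled luminescence; loss of signal indicates cytotoxicity.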

[19] = test system: DIO1 (gene 1733); assay: CCTE_GLTED_hDIO1: CCTE's human Deiodinase 1 (DIO1) Inhibition Assay, Great Lakes Toxicology and Ecology Division (GLTED) Lab (AID 2283987);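 further: isolated human DIO1 enzyme in a cell-free setup rather than cells; enzyme activity read as free iodide liberated from substrate via Sandell-Kolthoff colorimetry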
Outline: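 Cell-free human DIO1 enzyme incubated 3 h with test chemical; iodide freed from substrate then measured by Sandell-Kolthoff absorbance. Run in triplicate; loss of signal relative to DMSO taken as inhibition.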

[20] = CCTE_Simmons_MITO_basal_resp_rate: CCTE's HepG2 Seahorse XF Respirometric Screening Assay at Basal Respiratory State, Simmons Lab (AID 2284001; active means hit-call score of the fitted dose curve at least 0.9, where 1 is the maximum; inactive means score below 0.9); settings: actives raise or lower the signal
Outline: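 HepG2 oxygen consumption on Seahorse XF96 after compound injection, 7 concentrations 125 nM–100 uM final, reads every 6 min over 72 min. Triplicate biological replicates; bidirectional fit vs DMSO; fenpyroximate and 2,4-dinitrophenol controls.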

Measured: AC50

Nucleoli Translocation, AR (gene 367), sequence (P10275 whole entry, looked up): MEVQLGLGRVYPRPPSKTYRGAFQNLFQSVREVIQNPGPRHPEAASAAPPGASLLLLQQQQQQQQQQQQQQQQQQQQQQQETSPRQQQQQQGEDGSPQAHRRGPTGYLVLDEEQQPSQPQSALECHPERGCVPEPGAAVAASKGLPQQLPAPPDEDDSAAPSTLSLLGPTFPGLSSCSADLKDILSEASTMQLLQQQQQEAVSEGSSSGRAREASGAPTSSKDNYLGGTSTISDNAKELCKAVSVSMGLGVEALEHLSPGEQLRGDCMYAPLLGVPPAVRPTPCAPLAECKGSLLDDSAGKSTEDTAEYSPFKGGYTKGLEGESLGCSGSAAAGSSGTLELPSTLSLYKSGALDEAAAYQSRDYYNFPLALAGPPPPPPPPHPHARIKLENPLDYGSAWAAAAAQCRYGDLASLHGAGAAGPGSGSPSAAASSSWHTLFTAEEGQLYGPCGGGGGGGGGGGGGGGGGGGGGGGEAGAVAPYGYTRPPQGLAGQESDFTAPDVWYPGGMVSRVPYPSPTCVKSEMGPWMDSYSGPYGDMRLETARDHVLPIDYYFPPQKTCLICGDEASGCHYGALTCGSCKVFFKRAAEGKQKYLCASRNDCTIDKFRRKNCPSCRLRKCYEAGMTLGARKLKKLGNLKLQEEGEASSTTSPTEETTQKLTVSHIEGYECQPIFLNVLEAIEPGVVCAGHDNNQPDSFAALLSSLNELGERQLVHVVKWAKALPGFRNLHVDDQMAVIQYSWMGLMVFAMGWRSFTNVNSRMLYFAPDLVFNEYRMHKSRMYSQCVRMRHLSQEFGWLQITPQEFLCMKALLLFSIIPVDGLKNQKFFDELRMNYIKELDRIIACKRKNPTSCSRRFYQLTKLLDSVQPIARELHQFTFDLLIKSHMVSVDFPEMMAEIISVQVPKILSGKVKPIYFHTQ
Ratio of Nucleoli Translocation and Cytoplasm, AR (gene 367), sequence (P10275 whole entry, looked up): as above
THRB (gene 7068), sequence (P10828 whole entry, looked up, the tested form may be a part): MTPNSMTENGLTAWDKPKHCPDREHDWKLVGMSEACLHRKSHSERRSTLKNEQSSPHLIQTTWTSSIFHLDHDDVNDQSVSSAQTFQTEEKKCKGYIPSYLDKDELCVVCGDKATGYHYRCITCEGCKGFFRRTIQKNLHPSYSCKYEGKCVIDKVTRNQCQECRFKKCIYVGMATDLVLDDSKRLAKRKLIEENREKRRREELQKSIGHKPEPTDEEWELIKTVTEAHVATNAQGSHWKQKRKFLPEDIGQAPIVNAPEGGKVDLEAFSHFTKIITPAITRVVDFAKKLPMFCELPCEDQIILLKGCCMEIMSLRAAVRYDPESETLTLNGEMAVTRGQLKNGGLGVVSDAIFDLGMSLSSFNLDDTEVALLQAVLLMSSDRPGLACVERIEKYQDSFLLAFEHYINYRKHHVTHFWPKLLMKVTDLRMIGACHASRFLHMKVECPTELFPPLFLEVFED
THRA (gene 7067), sequence (P10827 whole entry, looked up, the tested form may be a part): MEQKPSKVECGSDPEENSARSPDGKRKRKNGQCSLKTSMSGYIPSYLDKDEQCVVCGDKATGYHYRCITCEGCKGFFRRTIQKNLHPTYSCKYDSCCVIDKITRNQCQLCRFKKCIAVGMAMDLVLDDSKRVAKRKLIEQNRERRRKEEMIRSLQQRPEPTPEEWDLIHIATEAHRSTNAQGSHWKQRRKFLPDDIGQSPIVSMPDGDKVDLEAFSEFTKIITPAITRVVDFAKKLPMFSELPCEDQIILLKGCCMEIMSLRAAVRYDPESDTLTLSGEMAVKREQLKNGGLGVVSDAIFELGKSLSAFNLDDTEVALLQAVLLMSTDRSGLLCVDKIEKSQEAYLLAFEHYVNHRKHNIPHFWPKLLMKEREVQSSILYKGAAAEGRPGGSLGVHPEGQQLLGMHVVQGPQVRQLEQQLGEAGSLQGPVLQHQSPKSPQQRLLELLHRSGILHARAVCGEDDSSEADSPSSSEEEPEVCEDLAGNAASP
Retinoic acid receptor RXR-alpha (Homo sapiens), sequence (P19793 whole entry, looked up): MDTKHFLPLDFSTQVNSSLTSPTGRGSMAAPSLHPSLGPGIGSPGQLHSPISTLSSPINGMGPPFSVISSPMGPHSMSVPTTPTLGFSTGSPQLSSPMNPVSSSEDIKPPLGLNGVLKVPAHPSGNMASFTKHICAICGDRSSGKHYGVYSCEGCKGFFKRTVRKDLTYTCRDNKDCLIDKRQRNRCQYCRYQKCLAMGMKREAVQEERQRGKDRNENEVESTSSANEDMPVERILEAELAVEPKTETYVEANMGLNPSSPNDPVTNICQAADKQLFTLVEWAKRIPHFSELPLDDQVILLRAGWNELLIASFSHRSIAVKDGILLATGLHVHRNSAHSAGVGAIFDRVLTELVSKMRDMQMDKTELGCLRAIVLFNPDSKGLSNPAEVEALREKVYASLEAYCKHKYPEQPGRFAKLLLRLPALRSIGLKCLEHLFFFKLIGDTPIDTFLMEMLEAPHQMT

CNC(=O)O/N=C/C(C)(C)S(C)(=O)=O
inactive: [1] | [2] | [3] | [4] | [5] | [6]

C=CC(Cl)CCl (centres undefined)
inactive: [1] | [3] | [4]

Oc1cc(Cl)c(Cl)cc1Cl
inactive: [8] | [9] | [5] | [6]
active: [7] 75.4 µM | [10] 36.3 µM | [11] 34.2 µM

C=CC(=O)[O][Sn]([CH2]CCC)([CH2]CCC)[CH2]CCC
active: [16] 0.137 µM | [17] 9.68 µM
inactive: [12] | [13] | [14] | [15]

CCOP(=S)(OCC)OP(=S)(OCC)OCC
inactive: [2] | [3] | [4] | [5] | [6]
active: [1] 72.1 µM

CS(=O)(=O)c1ccc(C(=O)C2C(=O)CCCC2=O)c(Cl)c1COCC(F)(F)F
inactive: [10] | [11] | [5] | [6]

OC(Cc1ccccc1Cl)(Cn1[nH]cnc1=S)C1(Cl)CC1 (centres undefined)
inactive: [1] | [2] | [3] | [4] | [5] | [6]

O=S(=O)(Oc1ccc(Cl)cc1)c1ccc(Cl)cc1
inactive: [18]

COCCl
inactive: [1] | [2] | [3] | [4] | [5] | [6]

Cc1cc(Cl)ccc1OCCCC(=O)O
inactive: [2] | [4] | [5] | [6]

O=C1c2ccccc2C(=O)C1C(=O)C(c1ccccc1)c1ccc(Cl)cc1 (centres undefined)
active: [19] 19.8 µM | [1] 50 µM
inactive: [2] | [3] | [4]

OC(c1ccc(Cl)cc1)(c1ccc(Cl)cc1)c1cccnc1
inactive: [18]

O=S1OC[C@@H]2[C@H](CO1)[C@]1(Cl)C(Cl)=C(Cl)[C@@]2(Cl)C1(Cl)Cl (some centres undefined)
inactive: [3] | [5] | [6]
active: [1] 32.2 µM

O=C(O)COc1cc(Cl)c(Cl)cc1Cl
inactive: [1] | [4] | [5] | [6]

O=C(CCl)Nc1ccccc1
inactive: [2] | [4]
active: [19] 21.1 µM | [1] 29 µM | [3] 26.3 µM

Oc1c(Cl)cc(Cl)cc1Cl
active: [20] 77 µM
inactive: [7] | [8] | [9] | [5] | [6]
